Test results taken from PubChem BioAssay.
The source made the active and inactive calls.

Experiments:
[1] = system: Plasmodium falciparum Sir2 (PF13_0152, Sir2A); experiment: pfSir2 binders on small-molecule microarrays, primary screen, biochemical, small-molecule microarray, 635 nm fluorescence (AID 1098); conditions: small-molecule microarray binding, fluorescence 635 nm; higher = more signal;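 also: score merges spot fluorescence intensity with its signal-to-noise ratio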
[2] = small-molecule microarray binders of probe aDKK1, primary screen, biochemical, biotinylated probe, 635/667 nm fluorescence (AID 1099); conditions: higher = more signal;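 also: score merges 667nm spot fluorescence with signal to noise across triplicate slides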
[3] = small-molecule microarray binders of probe aCHRDL2, primary screen, biochemical, biotinylated probe, 635/667 nm fluorescence (AID 1100); conditions: higher = more signal
[4] = splicing luciferase reporter signal modulators, primary screen, spliceosome inhibition project, cell-based, HEK293, splice +/- reporter (AID 1101); conditions: luminescence, 24 h, higher = more signal, called active from +8 up or from −8 down;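 also: HEK293 cells carrying a splicing-competent luciferase reporter gene; test concentration not given here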
[5] = biological target: Fibroblast growth factor 10 (Homo sapiens) (UniProt O15520); experiment: FGF10 binders on small-molecule microarrays, primary screen, biochemical, small-molecule microarray, 635 nm fluorescence (AID 1102); conditions: FGF10 binding, fluorescence 635 nm, higher = more signal
[6] = system: glycogen synthase kinase-3 (GSK3A per assay name; protocol says GSK3B); experiment: GSK3 binders on small-molecule microarrays, primary screen, biochemical, small-molecule microarray, 635 nm fluorescence, GSK3A (AID 1103); conditions: small-molecule microarray binding, fluorescence 635 nm; higher = more signal; also: the record names both GSK3A and GSK3B
[7] = biological target: Epidermal growth factor receptor (Homo sapiens) (UniProt P00533); experiment: EGFR binders on small-molecule microarrays, primary screen, biochemical, small-molecule microarray, 635 nm fluorescence (AID 1104); conditions: EGFR binding, higher = more signal;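 also: score merges 667 nm emission intensity with spot signal to noise over triplicate slides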
[8] = biological target: Follistatin-related protein 3 (Homo sapiens) (UniProt O95633); experiment: FSTL3 binders on small-molecule microarrays, primary screen, biochemical, small-molecule microarray, 635 nm fluorescence (AID 1105); conditions: FSTL3 binding, higher = more signal;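 also: score merges emission near 667 nm and signal to noise per printed spot across three slides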
[9] = biological target: Dickkopf-related protein 1 (Homo sapiens) (UniProt O94907); experiment: DKK1 binders on small-molecule microarrays, primary screen, biochemical, small-molecule microarray, 635 nm fluorescence scan (AID 1106); conditions: DKK1 binding, higher = more signal;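 also: score merges emission near 667 nm with signal to noise over three replicate slides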
[10] = system: Inhibin beta A chain (activin A); experiment: INHBA (activin A) binders on microarrays, primary screen, biochemical, small-molecule microarray, 635 nm fluorescence scan (AID 1107); conditions: small-molecule microarray binding, higher = more signal;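 also: mouse activin A protein probed at 4.33 µg/mL on printed slides; score merges bound-protein fluorescence near 667 nm with spot signal-to-noise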
[11] = system: Human papillomavirus type 1a protein E7 (residues 44-93); experiment: HPV1a E7 fragment binders on microarrays, primary screen, biochemical, small-molecule microarray, residues 44-93, 635 nm fluorescence (AID 1108); conditions: small-molecule microarray binding, fluorescence 635 nm; higher = more signal;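 also: E7 fragment applied at 1 µg/mL in TBST for 1 h at 4 C; score combines spot fluorescence with its signal to noise ratio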
[12] = modulators of HCV replicon luciferase signal, primary screen, HCV replication inhibitor project, Huh7 cells, luciferase reporter (AID 1109); conditions: 48 h, higher = more signal;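 also: huh7 hepatoma cells harbouring a luciferase neomycin HCV replicon reporter; luciferase luminescence as measure of HCV replicon replication; test concentration not given here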
[13] = biological target: Left-right determination factor 2 (Homo sapiens) (UniProt O00292); experiment: LEFTY2 binders on small-molecule microarrays, primary screen, biochemical, small-molecule microarray, 635 nm fluorescence scan (AID 1110); conditions: LEFTY2 binding, higher = more signal
[14] = biological target: Calmodulin-1 (Homo sapiens) (UniProt P0DP23); experiment: CALM1 binders on microarrays, EGTA buffer, profiling panel, biochemical, small-molecule microarray, Cy5-labelled CALM1 (AID 1111); conditions: Cy5-CALM1 binding fluorescence, higher = more signal;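 also: labelled calmodulin applied in Tris saline Tween buffer holding calcium plus EGTA and DTT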
[15] = biological target: Calmodulin-1 (Homo sapiens) (UniProt P0DP23); experiment: calcium-bound CALM1 binders on microarrays, profiling panel, artefact control for SMM control-protein annotation, biochemical, small-molecule microarray, Cy5-labelled CALM1, plus calcium (AID 1112); conditions: Cy5-CALM1 binding fluorescence, higher = more signal;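 also: score merges spot fluorescence with signal to noise from triplicate slides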
[16] = small-molecule microarray binders of probe aWnt5a, primary screen, biochemical, biotinylated probe, 635/667 nm fluorescence (AID 1113); conditions: higher = more signal;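 also: score merges 667 nm fluorescence intensity with signal-to-noise per printed feature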
[17] = small-molecule microarray binders of probe aShh, primary screen, biochemical, biotinylated probe, 635/667 nm fluorescence (AID 1114); conditions: higher = more signal;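 also: probe is biotin-labelled aShh protein from a stem cell growth factor screen; measures binding of labelled protein to compounds printed on the slide; score merges feature fluorescence at 667 nm with signal-to-noise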
[18] = small-molecule microarray binders of probe aNog, primary screen, biochemical, biotinylated probe, 635/667 nm fluorescence (AID 1115); conditions: higher = more signal;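 also: probe is biotinylated aNog protein used at 0.15 µg/mL for 1 h at 4 C; z-score combines 667 nm fluorescence of each spot with its signal to noise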
[19] = biological target: Torsin-1A-interacting protein 1 (Homo sapiens) (UniProt Q5JTV8); experiment: LAP1 binders from COS7 cell lysate, primary screen, small-molecule microarray, 635/667 nm fluorescence (AID 1116); conditions: COS7-hLAP1 lysate binding, 635 nm fluorescence, higher = more signal
[20] = biological target: Alpha-bungarotoxin (Bungarus multicinctus) (UniProt P60615); experiment: alpha-bungarotoxin binders on microarray, profiling panel, artefact control for SMM control protein annotation, biochemical, small-molecule microarray, Alexa647 label, 635/667 nm fluorescence (AID 1117); conditions: alpha-BTX-A647 binding fluorescence, higher = more signal
Alpha-bungarotoxin (Bungarus multicinctus), sequence (P60615 whole entry, looked up): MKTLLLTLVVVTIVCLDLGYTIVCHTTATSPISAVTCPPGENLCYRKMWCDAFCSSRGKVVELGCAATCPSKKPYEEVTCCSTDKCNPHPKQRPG

Follistatin-related protein 3 (Homo sapiens), sequence (O95633 whole entry, looked up): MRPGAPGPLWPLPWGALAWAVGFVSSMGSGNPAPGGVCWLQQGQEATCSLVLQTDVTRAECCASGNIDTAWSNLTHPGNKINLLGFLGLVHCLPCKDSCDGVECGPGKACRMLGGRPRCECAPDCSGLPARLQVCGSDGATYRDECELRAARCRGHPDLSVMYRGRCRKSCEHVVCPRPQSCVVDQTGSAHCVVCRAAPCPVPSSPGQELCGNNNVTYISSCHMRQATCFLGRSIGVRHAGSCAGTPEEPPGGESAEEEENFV
Left-right determination factor 2 (Homo sapiens), sequence (O00292 whole entry, looked up): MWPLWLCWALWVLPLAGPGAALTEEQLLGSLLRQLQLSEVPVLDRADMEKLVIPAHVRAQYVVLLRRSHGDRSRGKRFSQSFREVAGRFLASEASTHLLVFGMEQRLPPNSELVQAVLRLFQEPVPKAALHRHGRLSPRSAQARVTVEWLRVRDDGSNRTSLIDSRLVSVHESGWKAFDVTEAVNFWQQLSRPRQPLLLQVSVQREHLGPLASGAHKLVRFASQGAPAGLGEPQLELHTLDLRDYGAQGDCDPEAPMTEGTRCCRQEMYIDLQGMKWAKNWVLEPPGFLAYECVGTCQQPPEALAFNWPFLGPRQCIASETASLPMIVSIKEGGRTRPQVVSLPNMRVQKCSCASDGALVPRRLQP
Dickkopf-related protein 1 (Homo sapiens), sequence (O94907 whole entry, looked up): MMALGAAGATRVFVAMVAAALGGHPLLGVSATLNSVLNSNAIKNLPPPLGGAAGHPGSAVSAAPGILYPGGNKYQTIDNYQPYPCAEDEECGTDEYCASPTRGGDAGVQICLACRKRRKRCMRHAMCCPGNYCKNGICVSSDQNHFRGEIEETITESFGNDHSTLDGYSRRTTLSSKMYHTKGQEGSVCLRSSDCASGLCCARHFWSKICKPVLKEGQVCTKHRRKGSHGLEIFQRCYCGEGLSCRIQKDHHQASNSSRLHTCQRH
Epidermal growth factor receptor (Homo sapiens), sequence (P00533 whole entry, looked up): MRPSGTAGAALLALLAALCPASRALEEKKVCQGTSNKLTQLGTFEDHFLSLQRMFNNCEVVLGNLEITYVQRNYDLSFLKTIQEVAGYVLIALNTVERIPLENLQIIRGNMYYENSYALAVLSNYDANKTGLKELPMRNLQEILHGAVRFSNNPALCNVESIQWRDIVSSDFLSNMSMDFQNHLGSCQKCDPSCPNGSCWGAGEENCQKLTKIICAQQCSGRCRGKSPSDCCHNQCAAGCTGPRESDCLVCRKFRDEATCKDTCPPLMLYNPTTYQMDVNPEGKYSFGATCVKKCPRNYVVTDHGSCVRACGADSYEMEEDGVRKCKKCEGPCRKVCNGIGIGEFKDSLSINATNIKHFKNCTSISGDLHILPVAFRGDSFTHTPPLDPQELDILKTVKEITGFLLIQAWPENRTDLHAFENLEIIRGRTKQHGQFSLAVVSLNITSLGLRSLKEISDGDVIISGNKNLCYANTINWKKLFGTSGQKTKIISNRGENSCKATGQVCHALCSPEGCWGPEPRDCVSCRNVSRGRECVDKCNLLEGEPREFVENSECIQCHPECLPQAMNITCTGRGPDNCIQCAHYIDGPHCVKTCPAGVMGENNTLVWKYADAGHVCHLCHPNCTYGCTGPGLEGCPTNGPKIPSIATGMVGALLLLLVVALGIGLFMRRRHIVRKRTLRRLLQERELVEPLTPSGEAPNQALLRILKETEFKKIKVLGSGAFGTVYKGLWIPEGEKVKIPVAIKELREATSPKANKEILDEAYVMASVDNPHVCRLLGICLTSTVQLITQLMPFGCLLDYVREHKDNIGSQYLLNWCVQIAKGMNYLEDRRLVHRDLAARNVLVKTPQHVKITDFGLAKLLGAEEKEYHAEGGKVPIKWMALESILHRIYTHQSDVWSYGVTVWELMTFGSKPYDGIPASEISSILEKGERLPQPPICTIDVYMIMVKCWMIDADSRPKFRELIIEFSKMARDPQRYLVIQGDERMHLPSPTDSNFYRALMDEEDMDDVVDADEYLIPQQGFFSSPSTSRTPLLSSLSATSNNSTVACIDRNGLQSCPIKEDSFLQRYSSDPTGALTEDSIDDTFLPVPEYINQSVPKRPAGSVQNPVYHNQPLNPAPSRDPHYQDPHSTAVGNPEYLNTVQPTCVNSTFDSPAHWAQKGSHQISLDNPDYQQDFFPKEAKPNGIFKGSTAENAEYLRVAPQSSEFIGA
Fibroblast growth factor 10 (Homo sapiens), sequence (O15520 whole entry, looked up): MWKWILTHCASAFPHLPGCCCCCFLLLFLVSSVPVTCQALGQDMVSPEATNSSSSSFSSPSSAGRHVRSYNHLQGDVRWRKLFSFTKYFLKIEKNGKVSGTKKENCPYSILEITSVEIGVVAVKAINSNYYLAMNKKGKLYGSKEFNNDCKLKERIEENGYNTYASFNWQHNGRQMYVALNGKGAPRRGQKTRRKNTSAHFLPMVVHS
Torsin-1A-interacting protein 1 (Homo sapiens), sequence (Q5JTV8 whole entry, looked up): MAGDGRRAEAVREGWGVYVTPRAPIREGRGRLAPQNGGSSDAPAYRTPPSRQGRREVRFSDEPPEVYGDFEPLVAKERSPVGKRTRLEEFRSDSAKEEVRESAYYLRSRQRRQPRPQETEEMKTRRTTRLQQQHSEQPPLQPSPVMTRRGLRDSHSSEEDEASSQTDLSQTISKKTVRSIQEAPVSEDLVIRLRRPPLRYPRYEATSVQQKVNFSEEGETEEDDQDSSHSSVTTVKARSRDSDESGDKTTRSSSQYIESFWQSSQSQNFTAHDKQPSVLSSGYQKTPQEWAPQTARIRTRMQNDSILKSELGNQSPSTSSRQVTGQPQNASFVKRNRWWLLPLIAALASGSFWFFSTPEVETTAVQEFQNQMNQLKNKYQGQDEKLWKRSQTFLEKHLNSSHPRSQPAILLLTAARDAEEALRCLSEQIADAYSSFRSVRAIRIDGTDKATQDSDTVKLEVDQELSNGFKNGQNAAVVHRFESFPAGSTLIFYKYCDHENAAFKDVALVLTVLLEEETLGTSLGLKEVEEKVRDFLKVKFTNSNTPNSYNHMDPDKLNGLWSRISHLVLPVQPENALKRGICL

Row | SMILES | composite z-score [1] | composite z-score [2] | composite z-score [3] | z-score [4] | composite z-score [5] | composite z-score [6] | composite z-score [7] | composite z-score [8] | composite z-score [9] | composite z-score [10] | composite z-score [11] | z-score [12] | composite z-score [13] | composite z-score [14] | composite z-score [15] | composite z-score [16] | composite z-score [17] | composite z-score [18] | composite z-score [19] | composite z-score [20]
1 | CC(C)(C)OC(=O)CC[C@]1(C(=O)NCc2ccccc2)COC(c2ccc(OCCCO)cc2)=N1 | 1.31 | 1.07 | 1.21 | -0.264 (inactive) | 0.361 | 0.319 | -0.716 | -0.334 | -1.17 | 0.469 | 0.326 | -0.605 | -0.632 | 0.98 | 1.11 | -0.001 | -0.138 | 1.31 | 2.07 | 2.47
2 | COC(=O)C1=CC(c2ccc(CO)cc2)=CC(C2CC2)N(C)C=C1C(=O)OC (stereo not given) | 1.97 | 0.341 | 0.542 | -1.93 (inactive) | 0.17 | -0.373 | -0.125 | -0.172 | 0.466 | 0.606 | -0.139 | -0.748 | -0.246 | 1.52 | 0.454 | -0.0179 | 0.111 | 0.407 | 2.82 | 3.09
3 | C=CCN1C(=O)[C@]2(O[C@H](CCn3cc([C@H](O)c4ccccc4)nn3)[C@@H]([Si](C)(C)c3ccc(OC)cc3)[C@@H]2C)c2cc(N3CCOC3=O)ccc21 | 0.147 | -0.228 | 0.0778 | -2.35 (inactive) | -0.57 | 0.387 | -0.754 | -0.577 | -0.272 | 0.147 | 0.724 | -3.64 | -0.69 | -0.169 | -0.367 | -0.16 | -0.043 | -0.176 | 0.525 | 0.479
4 | C=CC[C@@]1(C(=O)NCc2ccccc2)N=C(c2ccc(OCCCO)cc2)O[C@@H]1c1ccccc1 | 1.54 | 0.787 | 1.31 | -1.19 (inactive) | -0.28 | 0.659 | -1.08 | -0.571 | -0.918 | 0.997 | 0.483 | -3.03 | -0.762 | 1.68 | 0.369 | -0.101 | 0.123 | 0.49 | 1.68 | 1.1
5 | COc1ccc([Si](C)(C)[C@H]2[C@H](CC(=O)N(CCO)Cc3ccccc3)O[C@@]3(C(=O)N(Cc4cccc(N5C(=O)COc6ccccc65)c4)c4ccccc43)[C@@H]2C)cc1 | 1.29 | -0.209 | 0.202 | -2.08 (inactive) | 0.963 | 0.183 | 0.456 | 0.628 | 0.506 | 0.702 | -0.591 | -3.88 | 0.962 | -0.13 | -0.408 | -0.203 | 0.564 | 0.389 | 0.836 | 1.57
